Shiga toxin inh = inhibitors of Shiga toxin in Vero cells; Vero cells, Shiga toxin protein synthesis inhibition reporter; inhibition, % at 38.7 µM; 9.2% of 290,000 active; in the data active = inhibition mostly above about 28%, no sharp cut-off; inactive = mostly below about 43%; note: 0% is about no effect
Pf growth 96h = P. falciparum growth inhibition at 96 hours; P. falciparum luciferase reporter growth, 96 h; 6.9% of 320,000 active; Potency, µM (series often up to 28.7 µM), for the others: at the top dose activity change, negative = inhibition, actives largely listed as inhibitors; AID 504834; note: potency is the fitted concentration of half-maximal effect; % is set by controls: 0 for no effect and ±100 for the full control effect
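Erythrocytes infected with luciferase-expressing P. falciparum were dispensed at 2% hematocrit and 0.05% parasitemia (final), then incubated with compounds 96 hours at 37 C in 5% CO2. Luminescence after detection reagent addition reported growth.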
Pf growth 48h = inhibits P. falciparum growth in the first generation, 48 h. P. falciparum luciferase growth in erythrocytes, 48 h. Potency, µM (top dose mostly 28.7 µM), for inactives: at the highest dose activity change, negative = inhibition, actives largely listed as inhibitors. 5.9% of 310,000 active; note: potency is the fitted concentration of half-maximal effect; % is set by controls: 0 for no effect and ±100 for the full control effect
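In quantitative HTS format, infected erythrocytes bearing luciferase-reporter parasites were treated for a single generation at 37 C. Luminescence after adding detection reagent served as the growth measure.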
FBPA Giardia inh = inhibitors of Giardia lamblia fructose-1,6-bisphosphate aldolase | A8B2U2 | purified Giardia FBPA | Potency, µM (series often up to 59.6 µM), inactives show top-dose activity, negative = inhibition, hits mostly inhibitors | 0.71% of 290,000 active | AID 2451; note: potency is the fitted concentration of half-maximal effect; % is set by controls: 0 for no effect and ±100 for the full control effect; nearly all actives have a fitted effect of over 55% in size
Target sequence (A8B2U2 whole entry, looked up): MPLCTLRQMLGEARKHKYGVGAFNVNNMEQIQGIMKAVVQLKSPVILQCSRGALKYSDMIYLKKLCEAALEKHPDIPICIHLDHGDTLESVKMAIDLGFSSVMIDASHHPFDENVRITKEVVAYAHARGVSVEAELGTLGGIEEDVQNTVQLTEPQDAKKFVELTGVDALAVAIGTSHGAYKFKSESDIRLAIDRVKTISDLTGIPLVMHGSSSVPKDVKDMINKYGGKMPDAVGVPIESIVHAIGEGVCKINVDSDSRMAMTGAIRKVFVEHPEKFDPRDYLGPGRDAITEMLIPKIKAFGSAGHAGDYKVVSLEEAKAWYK
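40 nM FBPA preincubated 10 min at RT with compound (up to 57.5 uM final), then substrate plus GAPDH/TPI/NAD/arsenate coupling and diaphorase/resazurin added. Fluorescence read after 20 min at RT, 525/598 nm.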
NS1 function inh = blocks influenza NS1 protein function. Potency, µM (titrated, usually from 46.1 µM), inactives show top-dose activity, positive = more growth. 0.4% of 270,000 active; calls by dose curve; note: potency is the fitted concentration of half-maximal effect; actives are rising curves; nearly all actives have a fitted effect of over 50% in size
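In this qHTS, NS1 from influenza A is expressed in budding yeast, where it slows growth. Cells are switched from glucose to 2% galactose medium (pH 6.0, -URA), treated with compound, and growth recovery is read at OD600.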
CHX counter = counter-screen hit for Shiga toxin inhibitors, cycloheximide; cell reporter, cycloheximide protein synthesis inhibition counterscreen; max response, %; 12% of 300,000 active; in the data active = max response mostly above about 13%, no sharp cut-off; inactive = mostly below about 14%; note: read at 38.3 µM for the half of the compounds with a filed dose; 0% is about no effect
The depositor's hits bear a star; u = inconclusive; x = not tested or not shown; [ ] = another dose, or the depositor's remark. The list is not random: actives were taken first. Their share in the collection is about 21%. Unless noted, calls come from the whole dose curve; as a rule, active = well fitted curve in the direction sought with a large enough effect; inconclusive = small, poorly fitted or top-dose-only effect, or another doubt; inactive = no such curve, though single readings can be large; an effect the other way counts as inactive or inconclusive.

SMILES	Shiga toxin inh	Pf growth 96h	Pf growth 48h	FBPA Giardia inh	NS1 function inh	CHX counter
Clc1ccc(-c2csc(-c3cccnc3)n2)s1	54.0*	u	u	-4.3%	-49.5%	32.1*
COc1ccc(-n2c(CCC(=O)O)ccc2-c2ccccc2)cc1	17.5	34.0%	17.5%	21.4%	4.0%	8.0
O=C(c1ccccc1)[C@@H]1[C@@H]2C(=O)N(c3ccc(F)cc3)C(=O)[C@@H]2C2CCCN21 (some centres undefined)	25.2	-7.6%	-5.8%	-9.7%	-4.4%	1.1
Cc1ccc(OCCCCN2CCC(C)CC2)cc1	22.4	37.9%	-1.2%	u	2.3%	5.8
Cc1cc(N2CCC(C(N)=O)CC2)nc(-c2ccccc2)n1	-4.7	0.738µM*	x	2.5%	5.4%	-6.1
O=c1cnc2cnc(Oc3cccc(Cl)c3)nc2n1Cc1ccc(F)cc1	x	x	x	4.3%	x	x
O=C(OCC(=O)N1CCN(c2ccccc2)CC1)c1nc(Cl)ccc1Cl	x	33.6%	13.3%	x	x	x
Cc1csc(-c2cnn(-c3ccccc3)c2NC(=O)c2cccc(C(F)(F)F)c2)n1	-2.8	10.4µM*	x	-0.5%	13.3%	-4.0
COc1ccc(OCc2nnc(SCC(=O)Nc3ccccc3C#N)o2)cc1	-2.4	14.8%	2.9%	2.1%	2.8%	-4.0
COc1ccc(NC(=O)CCNS(=O)(=O)c2cccc3nonc23)c(OC)c1	-0.2	-24.5%	7.7%	8.6%	0.3%	-5.6
Cc1cccc(OCC(=O)N/N=C/c2ccc3c(c2)OCO3)c1	1.1	14.9%	19.7%	0.3%	-8.2%	1.6
CN(C)c1ccc(/C(=N\O)c2ccccc2)cc1	83.1*	59.5%	61.4%	-1.6%	8.3%	34.6*
CCC(=NCCc1c(C)[nH]c2ccc(C)cc12)C1=C(O)CC(c2ccccc2)CC1=O (centres undefined)	-13.2	u	u	-4.2%	2.6%	-4.6
CCN(CC(=O)Nc1c(F)cccc1F)C(=O)/C=C/c1ccc2c(c1)OCO2	x	0.0%	13.6%	x	x	x
CCc1nc(N=C(N)N)nc2ccccc12	-1.5	7.4%	3.29µM*	2.2%	x	-1.4
C=C(C)C1CC=C(C)/C(=N/NC(=O)c2ccccc2[N+](=O)[O-])C1 (centres undefined)	8.9	0.1%	u	0.1%	x	13.6
CC(=O)c1cccc(S(=O)(=O)N2CCn3cccc3C2C)c1 (centres undefined)	x	-22.2%	u	x	x	x
O=C(Nc1ccccn1)c1cc2cc([N+](=O)[O-])ccc2s1	79.4*	252.2%	98.4%	0.0%	x	40.5*
O=C(Nc1cccc2cccnc12)c1ccc(Cl)cc1	45.1*	33.7%	110.7%	-0.7%	-15.8%	36.7*
CN1CCN(Cc2nc3ccccc3c(=O)n2Cc2nc(-c3ccc([N+](=O)[O-])cc3)cs2)CC1	-36.4	2.62µM*	u	-18.7%	20.3%	-8.8
O=C(c1ccccc1Br)N1CCc2c([nH]c3ccccc23)C1	-1.2	34.1%	-3.5%	-3.9%	-31.1%	-6.2
COc1ccccc1N1CCN(C(=O)c2ccc3[nH]c4c(c3c2)CCCC4)CC1	-4.9	11.7µM*	0.0%	-5.3%	-10.1%	3.6
COc1ccc(N=C2SC(CC(=O)Nc3ccccc3)C(=O)N2CC2CCCO2)cc1 (centres undefined)	-15.7	u	11.7µM*	-5.4%	-49.1%	-3.4
CC(=O)Nc1ccccc1C(=O)OCc1ccccc1F	61.2	u	55.9%	3.2%	-7.4%	28.8*
O=C(CCC(=O)N(CC(=O)NC1CCCC1)c1ccc(F)cc1)Nc1nccs1	14.6	4.4%	-9.9%	x	0.6%	-6.1
SMILES	Shiga toxin inh	Pf growth 96h	Pf growth 48h	FBPA Giardia inh	NS1 function inh	CHX counter
Nc1ccc2nc(-c3ccc(N)c(Cl)c3)[nH]c2c1	76.5*	x	u	-20.7%	2.6%	24.5*
COc1cccc(C2C3=C(N=C4SCC(=O)N42)c2ccccc2CC3)c1OC (centres undefined)	21.4	186.2%	11.7µM*	-18.9%	3.6%	-1.3
O=C(CC12CC3CC(CC(C3)C1)C2)NCC(c1ccc(F)cc1)N1CCOCC1 (centres undefined)	-8.3	11.7µM*	11.7µM*	-3.8%	x	-4.1
Cc1ccc(NC(=O)CN2C(=O)S/C(=C\c3cc(Cl)c(OCC(=O)O)c(Cl)c3)C2=O)cc1	x	-2.6%	39.9%	-6.7%	14.6%	-3.1
COc1cc(/C=N/NC(=O)CC#N)ccc1Oc1nc(Cl)ncc1F	x	u	-3.1%	-1.8%	20.2%	-3.1
Cc1occc1C(=O)NNC(=O)C1CCCCC1	1.7	u	10.5%	-0.1%	19.8%	5.4
O=C(OCCNC(=O)c1ccc2ccccc2n1)c1cccnc1	-10.0	u	x	1.5%	-20.3%	-2.0
